Assay [1] addresses Voltage-gated inwardly rectifying potassium channel KCNH2 (Homo sapiens) (UniProt Q12809). Briefly: qHTS Assay for Small Molecule Inhibitors of the Human hERG Channel Activity (AID 588834).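 Note: lower thallium flux fluorescence means stronger hERG block; nearly all actives have a fitted effect of over 50% in size.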 Note: potency is the fitted concentration of half-maximal effect. Put shortly:
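Concentration-response qHTS measuring drop in thallium-sensitive dye signal. U2OS cells carrying BacMam hERG; compound exposure ~10 min, then stimulation buffer and 2 min read at 1 sec intervals.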

The target of assay [2] is Luciferin 4-monooxygenase (Photinus pyralis) (UniProt P08659). Briefly: Biochemical firefly luciferase enzyme assay for NPC (AID 624030).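 Note: purified P. pyralis luciferase at 10 nM with luciferin and ATP substrate; series mostly up to about 59 µM; nearly all actives have a fitted effect of over 70% in size.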 Put shortly:
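Counter-screen for direct inhibition of the luciferase enzyme by approved-drug library compounds, run at 10 nM enzyme in 50 mM Tris acetate (final). Luminescence was read within 5 min of enzyme-buffer addition and normalized to PTC124 versus DMSO (0%).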

Assay [3] can be described thus: S16 Schwann cell viability assay (CellTiter-Glo assay) (AID 624031). Note: nearly all actives have a fitted effect of over 70% in size. Note: potency is the fitted concentration of half-maximal effect. In outline: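 Parental S16 cells, 24 h compound, 37 °C. ATP-luminescence viability; DMSO = 0% activity, empty wells as reference; curves classified by fit quality and efficacy.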
The nature of assay [4]: S16 Schwann cell PMP22 intronic element beta-lactamase assay (AID 624044; calls by dose curve; note: nearly all actives have a fitted effect of over 15% in size). Put shortly:
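Rat S16 Schwann cells with beta-Lac driven by a PMP22 intronic element, compound-treated 24 h at 37 °C. LiveBLAzer FRET B/G read: 460 nm normalized to potassium clavulanate vs DMSO; 535 nm FRET as viability; concentration-effect curves classified.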

Assay [5] deals with Glutaminase kidney isoform, mitochondrial (Homo sapiens) (UniProt O94925). Briefly: qHTS for Inhibitors of Glutaminase (GLS): LOPAC Validation (AID 624146). Note: nearly all actives have a fitted effect of over 60% in size. Note: potency is the fitted concentration of half-maximal effect. Put shortly: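 Glutamate formation by hKGA was monitored fluorometrically using coupled glutamate oxidase, HRP and Amplex Red. Substrate was added as 1 mM L-glutamine solution; incubation was 30 min at RT after an initial read.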

A short description of assay [6]: qHTS of Trypanosoma Brucei Inhibitors: LOPAC Validation (AID 624147). In outline: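 Readout: single end-point luminescence (Kinase-Glo Plus, 10 min). Reaction conditions were TbPYK/substrate plus 130 uM ADP, 45 min at RT, pH 7.2 TEA buffer. No-enzyme wells served as controls, and data were normalized before concentration-response fitting.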
The target in assay [7] is Glucagon-like peptide 1 receptor (Homo sapiens) (UniProt P43220). Put plainly: qHTS of GLP-1 Receptor Agonists: LOPAC Validation (AID 624148).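 Note: higher luminescence signal means agonism.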 Put shortly:
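HEK293 cells stably co-expressing a cAMP-responsive luciferase reporter and a hypersensitive GLP-1R were plated 12 h at 37 °C and exposed to compounds for 4-6 hr at 37 °C, 5% CO2. Luminescence was read 12 min after adding detection reagent.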

The nature of assay [8]: qHTS of Nrf2 Activators: LOPAC Validation (AID 624149). In outline: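 AREc32 cells carrying an ARE-driven firefly luciferase were grown overnight in OPTI-MEM with 5% FBS, then exposed to compounds for 24 hr at 37 deg C. Luciferase signal was read after 30 min with Steady-Glo at RT.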
Assay [9] is described as follows: HTS Assay for Allosteric Antagonists of the Human D2 Dopamine Receptor: Hit Validation in HTRF (AID 624455).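 Note: stable D1 dopamine receptor cell line scored for blocking the D1 response.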 In outline: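 Hits were examined in an HTRF assay using cells stably expressing the D1 dopamine receptor, scoring inhibition of the D1-mediated response. The preceding primary screen tracked calcium flux after an EC80 dopamine addition in force-coupled, inducible Hek293 Trex D2 cells.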

Assay [10] is described as follows: S16 Schwann cell PMP22 intronic element firefly luciferase assay (AID 624032). Note: nearly all actives have a fitted effect of over 30% in size. Note: potency is the fitted concentration of half-maximal effect. In outline:
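Rat S16 Schwann cells stably carrying a PMP22 intronic element-driven Fluc reporter were seeded overnight, then exposed to compounds for 24 h at 37 °C. Luminescence was normalized to PTC124 (positive control) and DMSO (0% activity).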

Assay [11] is described as follows: Cytotoxicity counterscreen for NFkB agonists and antagonists (AID 624476).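 Note: cells exposed to compound for 48 hours.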
Assay [12] is described as follows: qHTS Assay for Identification of Small Molecule Agonists for NFkB Signaling Pathway. (AID 624478). Put shortly: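 NFkB-bla ME-180 cells (beta-lactamase reporter under NFkB response element) were plated overnight, treated with compound plus TNF alpha at 10 pM final (its EC50) for 5 hrs at 37 C, then loaded with LiveBLAzer substrate for 2 hrs.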
The nature of assay [13]: qHTS Assay for Identification of Small Molecule Antagonists for NFkB Signaling Pathway. (AID 624479; calls by dose curve;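 note: pathway stimulated with TNF alpha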).

Where “and” joins values, the source holds several entries; their conditions need not be identical. Equal entries are not always repeated. Inconclusive results are not listed. A structure can be active in one record and inactive in another. Calls of active or inactive are those of the source. Unless noted, calls come from the whole dose curve; as a rule, active = well fitted curve in the direction sought with a large enough effect; inconclusive = small, poorly fitted or top-dose-only effect, or another doubt; inactive = no such curve, though single readings can be large; an effect the other way counts as inactive or inconclusive.

Luciferin 4-monooxygenase (Photinus pyralis), sequence (P08659 whole entry, looked up): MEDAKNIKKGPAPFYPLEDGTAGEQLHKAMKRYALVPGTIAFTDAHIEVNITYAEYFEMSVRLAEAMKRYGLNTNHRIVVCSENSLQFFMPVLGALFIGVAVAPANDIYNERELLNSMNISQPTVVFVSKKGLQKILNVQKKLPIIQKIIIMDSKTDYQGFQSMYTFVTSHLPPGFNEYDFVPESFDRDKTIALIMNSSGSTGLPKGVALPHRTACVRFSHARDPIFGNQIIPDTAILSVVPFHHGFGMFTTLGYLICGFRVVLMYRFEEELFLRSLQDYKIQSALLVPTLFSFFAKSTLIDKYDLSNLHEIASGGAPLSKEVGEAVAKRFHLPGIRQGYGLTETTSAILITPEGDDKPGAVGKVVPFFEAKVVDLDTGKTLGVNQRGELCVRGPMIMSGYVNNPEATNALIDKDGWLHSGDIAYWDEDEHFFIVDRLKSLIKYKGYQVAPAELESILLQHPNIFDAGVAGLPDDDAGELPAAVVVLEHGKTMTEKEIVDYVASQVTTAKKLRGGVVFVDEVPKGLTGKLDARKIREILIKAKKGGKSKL
Voltage-gated inwardly rectifying potassium channel KCNH2 (Homo sapiens), sequence (Q12809 whole entry, looked up): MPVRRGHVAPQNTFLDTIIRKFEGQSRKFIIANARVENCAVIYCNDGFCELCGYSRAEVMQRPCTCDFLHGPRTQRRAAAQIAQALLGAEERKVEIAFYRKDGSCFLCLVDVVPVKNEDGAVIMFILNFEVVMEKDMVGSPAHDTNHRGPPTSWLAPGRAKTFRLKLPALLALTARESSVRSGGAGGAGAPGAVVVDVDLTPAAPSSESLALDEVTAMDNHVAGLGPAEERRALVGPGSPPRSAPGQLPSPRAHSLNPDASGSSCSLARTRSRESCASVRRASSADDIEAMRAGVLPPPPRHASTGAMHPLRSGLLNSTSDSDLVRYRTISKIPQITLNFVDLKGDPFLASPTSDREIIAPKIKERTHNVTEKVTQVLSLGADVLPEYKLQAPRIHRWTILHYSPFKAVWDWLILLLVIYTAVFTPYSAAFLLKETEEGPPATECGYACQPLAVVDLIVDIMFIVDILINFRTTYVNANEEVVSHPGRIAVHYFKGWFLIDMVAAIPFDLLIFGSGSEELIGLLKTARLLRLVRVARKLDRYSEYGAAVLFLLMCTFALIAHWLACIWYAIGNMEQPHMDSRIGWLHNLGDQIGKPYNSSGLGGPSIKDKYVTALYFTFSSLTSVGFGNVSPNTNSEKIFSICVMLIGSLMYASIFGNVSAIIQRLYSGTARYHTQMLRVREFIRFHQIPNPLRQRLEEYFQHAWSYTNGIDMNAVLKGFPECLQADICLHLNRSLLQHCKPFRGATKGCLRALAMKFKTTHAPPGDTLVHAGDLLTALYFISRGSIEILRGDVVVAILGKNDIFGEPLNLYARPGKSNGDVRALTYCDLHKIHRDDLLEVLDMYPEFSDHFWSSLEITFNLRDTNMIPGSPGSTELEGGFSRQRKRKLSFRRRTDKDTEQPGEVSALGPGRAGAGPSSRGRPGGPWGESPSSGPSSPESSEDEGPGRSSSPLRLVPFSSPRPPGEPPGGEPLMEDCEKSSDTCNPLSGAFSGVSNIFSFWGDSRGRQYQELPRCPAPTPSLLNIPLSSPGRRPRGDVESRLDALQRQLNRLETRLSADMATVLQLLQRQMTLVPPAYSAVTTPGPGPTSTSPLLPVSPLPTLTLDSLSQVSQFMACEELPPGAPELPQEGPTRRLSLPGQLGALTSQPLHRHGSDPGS
Glucagon-like peptide 1 receptor (Homo sapiens), sequence (P43220 whole entry, looked up): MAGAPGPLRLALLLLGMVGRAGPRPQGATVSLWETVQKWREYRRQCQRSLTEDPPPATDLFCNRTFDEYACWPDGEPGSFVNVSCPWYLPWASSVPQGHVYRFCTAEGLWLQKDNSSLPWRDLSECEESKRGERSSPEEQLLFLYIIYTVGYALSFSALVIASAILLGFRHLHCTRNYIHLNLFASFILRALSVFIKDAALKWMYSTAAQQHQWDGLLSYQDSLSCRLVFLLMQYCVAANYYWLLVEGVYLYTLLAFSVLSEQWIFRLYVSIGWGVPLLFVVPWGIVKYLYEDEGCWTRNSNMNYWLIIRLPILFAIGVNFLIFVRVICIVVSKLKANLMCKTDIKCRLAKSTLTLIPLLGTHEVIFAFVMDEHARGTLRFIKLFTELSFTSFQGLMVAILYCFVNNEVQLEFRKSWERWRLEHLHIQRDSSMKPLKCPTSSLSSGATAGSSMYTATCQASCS
Glutaminase kidney isoform, mitochondrial (Homo sapiens), sequence (O94925 whole entry, looked up, canonical isoform): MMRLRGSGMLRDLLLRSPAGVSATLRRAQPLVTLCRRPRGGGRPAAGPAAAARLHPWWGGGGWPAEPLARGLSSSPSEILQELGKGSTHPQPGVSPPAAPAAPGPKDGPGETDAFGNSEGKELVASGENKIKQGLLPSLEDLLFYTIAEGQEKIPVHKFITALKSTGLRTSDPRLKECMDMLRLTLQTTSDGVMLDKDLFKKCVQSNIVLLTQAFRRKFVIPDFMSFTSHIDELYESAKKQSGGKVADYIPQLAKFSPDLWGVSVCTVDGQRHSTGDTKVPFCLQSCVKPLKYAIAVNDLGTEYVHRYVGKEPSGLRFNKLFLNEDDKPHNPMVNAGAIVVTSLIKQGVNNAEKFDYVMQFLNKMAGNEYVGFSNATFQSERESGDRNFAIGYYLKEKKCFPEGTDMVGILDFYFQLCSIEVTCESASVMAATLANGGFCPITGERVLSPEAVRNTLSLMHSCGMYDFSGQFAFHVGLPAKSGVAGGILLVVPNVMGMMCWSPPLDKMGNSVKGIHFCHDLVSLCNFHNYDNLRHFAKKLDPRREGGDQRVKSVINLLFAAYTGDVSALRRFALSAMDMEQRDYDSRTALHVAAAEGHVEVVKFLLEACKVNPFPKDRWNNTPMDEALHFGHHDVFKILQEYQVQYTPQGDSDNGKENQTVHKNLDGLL

Consider `COc1ccc2c(c1)C(=O)N(CCc1ccc(S(=O)(=O)NC(=O)NC3CCCCC3)cc1)C(=O)C2(C)C`, for which the Potency entry in [1], in [2], in assay [3] and in assay [4] was “inactive” each time.

For `CC(=O)OCC(=O)[C@@]1(O)CC[C@H]2[C@@H]3CCC4=CC(=O)CC[C@]4(C)[C@H]3C(=O)C[C@@]21C`, the Potency entry in [1], in [2] and in assay [5] was “inactive” throughout. Moreover, the compound was called inactive in assay [6], in [7], in assay [8] and in [9].

As to `Cn1c(=O)c2c(ncn2CC2OCCO2)n(C)c1=O`, the Potency result in assay [1], in [2] and in assay [10] was “inactive” in each case.

For `Nc1ccc(S(=O)(=O)Nc2ccccc2)cc1`, the Potency entry in assay [1], in assay [2] and in assay [4] was “inactive” in each case.

As for `CC1(C)OC(=O)NC1=O`, the Potency result in assay [1], in assay [2] and in assay [10] was “inactive” throughout.

As to `CC[C@H]1CN2CCc3cc(OC)c(OC)cc3[C@@H]2C[C@@H]1C[C@H]1NCCc2cc(OC)c(OC)cc21`, the Potency entry in assay [5] is “inactive”. In addition, the call in [6], in assay [7], in [8] and in assay [9] was inactive.

As for `CNCCCC1c2ccccc2C=Cc2ccccc21`, the Potency entry in assay [2] and in assay [5] was “inactive” each time. In addition, the compound was classed as inactive in [6], in [7], in [8] and in [9].

As for `O=C(O)Cc1sc(-c2ccccc2)nc1-c1ccc(Cl)cc1`, the Potency entry in assay [2] is “inactive”.

As for `CC(C)(C(=O)O)c1ccc(C(O)CCCN2CCC(C(O)(c3ccccc3)c3ccccc3)CC2)cc1` (configuration not stated), the Potency result in assay [2] and in [5] was “inactive” throughout. Besides, the result in assay [6], in [7], in [8] and in [9] was inactive.

Turning to `OCc1cc(C(O)CNCCCCCCOCCCCc2ccccc2)ccc1O` (configuration not stated), the Potency in [1] is 4.47 µM (active) and 3.55 µM (active); in [3], 20.3 µM (active). The Potency entry in [4] and in [5] was “inactive” throughout. For the same compound, the outcome in assay [6], in [7], in assay [8] and in assay [9] was inactive.

For the compound `CC(C)c1c(C(=O)Nc2ccccc2)c(-c2ccccc2)c(-c2ccc(F)cc2)n1CC[C@@H](O)C[C@@H](O)CC(=O)O`, the Potency result in [2], in [3] and in assay [10] was “inactive” each time.

As to `CCCCN(CCCC)CCCOC(=O)c1ccc(N)cc1`, the Potency entry in [2], in [3] and in [10] was “inactive” in each case.

On to `O=C1N=C(O)CN1/N=C/c1ccc(-c2ccc([N+](=O)[O-])cc2)o1`, for which the Potency entry in assay [1] and in assay [5] was “inactive” in each case. The result in assay [6], in assay [7], in [8] and in assay [9] was inactive.

Regarding `CCOc1nc2cccc(C(=O)O)c2n1Cc1ccc(-c2ccccc2-c2nn[nH]n2)cc1`, the Potency result in [2] and in [3] was “inactive” throughout.

`CC(C)(C)[C@]1(O)CCN2C[C@H]3c4ccccc4CCc4cccc(c43)[C@@H]2C1`: in assay [5], the Potency result is “inactive”. Moreover, the outcome in assay [6], in assay [7] and in assay [8] was inactive.

As to `NC(=O)c1ncn([C@@H]2O[C@H](CO)[C@@H](O)[C@H]2O)c1N`, the Potency entry in [1] was “inactive”. For the same compound, the call in assay [11], in assay [12] and in assay [13] was inactive.

In the case of `CSc1ccc2c(c1)N(CCC1CCCCN1C)c1ccccc1S2` (configuration not stated), the Potency result in assay [2] and in assay [4] was “inactive” in each case. Also, the figures for the Potency in assay [3] and in assay [10] were 32.2 µM (active) and 28.7 µM (active), respectively. In addition, the compound was classed as inactive in [6], in [7], in [8] and in [9].

Consider `NC(=O)NNc1ccccc1`, for which the Potency result in assay [2], in assay [3] and in assay [4] was “inactive” throughout.

As for `CCCCN(CCCC)CC(O)c1cc(Cl)cc2c1-c1ccc(Cl)cc1/C2=C/c1ccc(Cl)cc1` (configuration not stated), in assay [2], the Potency entry was “inactive”. Besides, the Potency in assay [3] is 28.7 µM (active).

On to `c1ccc(CN(CC2=NCCN2)c2ccccc2)cc1`, for which the Potency result in assay [2] and in assay [10] was “inactive” each time.

As to `O=S(=O)(O)c1cc(I)c(O)c2ncccc12`, the Potency result in assay [1], in assay [3] and in assay [10] was “inactive” in each case.

Regarding `CC(C)C(=O)c1c(C(C)C)nn2ccccc12`, the Potency entry in assay [1], in assay [2] and in assay [5] was “inactive” each time. Besides, the call in assay [6], in assay [7], in assay [8] and in assay [9] was inactive.

Consider `CN(C)CCCN1c2ccccc2CCc2ccccc21`, for which the Potency entry in assay [2], in [3] and in assay [5] was “inactive” in each case. The result in [9] was inactive.

Consider `CNCC(O)c1ccc(O)c(O)c1` (configuration not stated), for which, in [5], the Potency entry is “inactive”. Also, the compound was called inactive in [6] and in [8].

Consider `Cc1ccc(C(C)C)cc2c(C)ccc1-2`, for which the Potency entry in [2], in assay [3] and in assay [4] was “inactive” in each case.

For the compound `Cc1cc(C(C#N)c2ccc(Cl)cc2)c(Cl)cc1NC(=O)c1cc(I)cc(I)c1O` (configuration not stated), the Potency entry in assay [1], in assay [3] and in assay [4] was “inactive” each time.

On to `CN(C)CC[C@@H](c1ccc(Cl)cc1)c1ccccn1`, for which, in [5], the Potency entry was “inactive”. In addition, the call in [6], in assay [7], in assay [8] and in assay [9] was inactive.

Take `CC(C)NC[C@H](O)c1ccc(O)c(O)c1`: the Potency result in [1] is “inactive”. Besides, the Potency in assay [5] is 5.01 µM (active) and inactive. Besides, the result in assay [6] and in assay [8] was inactive.

For the compound `CCN(CC)C(C)CN1c2ccccc2Sc2ccccc21` (configuration not stated), the values for the Potency in assay [1] and in assay [5] were 7.94 µM (active) and 11.2 µM (active), respectively. The compound was called inactive in assay [6], in assay [7], in [8] and in [9].

For `CC(C)(C)C(=O)C(Oc1ccc(Cl)cc1)n1ccnc1` (configuration not stated), the Potency result in assay [2], in [3] and in assay [4] was “inactive” in each case.

On to `CCN(CC)CCNC(=O)c1c(C)[nH]c(/C=C2\C(=O)Nc3ccc(F)cc32)c1C`, for which the Potency entry in assay [2] and in [4] was “inactive” in each case.

Turning to `NC(N)=NCCC[C@H](N)C(=O)O`, the Potency entry in assay [1] and in [5] was “inactive” in each case. For the same compound, the outcome in assay [6], in assay [7], in assay [8] and in [9] was inactive.

Regarding `CNCCC(Oc1ccc(C(F)(F)F)cc1)c1ccccc1` (configuration not stated), the Potency result in assay [2], in assay [4] and in [5] was “inactive” in each case. Further, the outcome in assay [6], in assay [7], in assay [8] and in [9] was inactive.

As for `CCN(CC)CCCC(C)Nc1c2ccc(Cl)cc2nc2ccc(OC)cc12` (configuration not stated), the Potency in [1] is 14.1 µM (active) and 11.2 µM (active). The Potency result in [5] was “inactive”. The compound was called inactive in assay [6], in assay [7] and in [8].

As to `CCN(CC)CCOC(=O)C1(C2CCCCC2)CCCCC1`, the Potency entry in assay [2] and in assay [5] was “inactive” in each case. The compound was classed as inactive in [6], in [7], in assay [8] and in assay [9].

In the case of `N=c1c[n+](N2CCOCC2)[n-]o1`, the Potency entry in [1] and in assay [5] was “inactive” in each case. Also, the compound was called inactive in [6], in [7], in assay [8] and in assay [9].

Turning to `CC1=C(CC(=O)O)c2cc(F)ccc2/C1=C\c1ccc(S(C)(=O)=O)cc1`, the Potency entry in [1], in assay [2] and in assay [5] was “inactive” in each case. Also, the compound was classed as inactive in assay [6], in assay [7], in assay [8] and in assay [9].

As for `CC(=O)O[C@@]12CO[C@@H]1C[C@H](O)[C@@]1(C)C(=O)[C@H](O)C3=C(C)[C@@H](OC(=O)[C@H](O)[C@@H](NC(=O)OC(C)(C)C)c4ccccc4)C[C@@](O)([C@@H](OC(=O)c4ccccc4)[C@H]21)C3(C)C`, the Potency entry in [1] is “inactive”. Further, the call in [11], in assay [12] and in assay [13] was inactive.

Source of the values: PubChem BioAssay (NCATS).
